Data taken from paper PMC13494018.
A number with no mark means an inactive call. How the calls were made is not given here.

B1: design_609_7ee6ce64-4629-41e8-bcb4-ba0da017284d_2409_dldesign_0_cycle1_af2pred (protein)
chain: SMEEEELRKKADEVAEKAAKIAEEADPELGKKFRERAEKAKKDPVDAYAYYVAQAAKSGGIILEKLGKEEEGKKLKELGKELEKALEE
B2: design_609_7ee6ce64-4629-41e8-bcb4-ba0da017284d_2421_dldesign_0_cycle1_af2pred (protein)
chain: AAKEEVEKKAEEVIKKLKEIGEKDPNAKELTDDLIKTLKKEVEKYKDDPEKAKKAVDKAEKTADSLEEAVKY
B3: design_609_7ee6ce64-4629-41e8-bcb4-ba0da017284d_2287_dldesign_0_cycle1_af2pred (protein)
chain: SDLEATELQIKAARLVAEAKRALAELTPEEGLARAKELFAEAEKAVKAAAKLLSPEAGKALVAALKERSAAILAEAEKAAAA
B4: design_609_7ee6ce64-4629-41e8-bcb4-ba0da017284d_2471_dldesign_0_cycle1_af2pred (protein)
chain: MEALKARGDLDVVADQATQIAKLAAEHPELAELGKRAAELAARAKAAQAGDPEETIKKAKELRAERRELVAETKKRLAAL
B5: design_609_7ee6ce64-4629-41e8-bcb4-ba0da017284d_2408_dldesign_0_cycle1_af2pred (protein)
chain: SSAAEEAAKKVEETAKKIKEEGLPEEEAKKLLSEALLLVADHDSPELAERALKAFEELSKYYPGAAKAAKILKRRLEALKKN
B6: design_609_7ee6ce64-4629-41e8-bcb4-ba0da017284d_2306_dldesign_0_cycle1_af2pred (protein)
chain: LSENEKLKKAADYTSKAAKLAAEAAKKYKLPPEAVKKAQEAINLLFSSTDKETAEKAVELAKEAAKYMPESVAKKFLELVEKAAEYWS
B7: design_609_7ee6ce64-4629-41e8-bcb4-ba0da017284d_2438_dldesign_0_cycle1_af2pred (protein)
chain: MKEEMIKEAKKLMEEGKKKFEEAVKLPASEAAEASKLMHEGHELLTEAAWLAKKAGDEELAKEAKKARKEAVKKGKEAQAASAAA
B8: design_609_7ee6ce64-4629-41e8-bcb4-ba0da017284d_2235_dldesign_0_cycle1_af2pred (protein)
chain: MKAKEEAEKKVEEVVEKGEKKVEEMKGLTAEEAEKVRNEIILEGQEVAAEAKKVDPEVGKKGFEKFRKVGEKAEKAVEEVK
B9: design_609_7ee6ce64-4629-41e8-bcb4-ba0da017284d_2085_dldesign_0_cycle1_af2pred (protein)
chain: LEEKLKELRALAKEAAEKAKEEGATKTANLLLKGVEASPLKAVGYVLVAADLLKASEKLKPWAEKLEKAAEEV
B10: design_609_7ee6ce64-4629-41e8-bcb4-ba0da017284d_2040_dldesign_0_cycle1_af2pred (protein)
chain: EEEEKEKKAKELEKEAVKHREEAFDKIAEGKLEEAKELAEKIRELAKKLEELGEEAKPLADRARKGARAVERLIEAAE
B11: design_609_7ee6ce64-4629-41e8-bcb4-ba0da017284d_2406_dldesign_0_cycle1_af2pred (protein)
chain: ETEKKIKYLKEALYYLHLAIESAKLGSPPEAARRFVEIGIKKALEGDEEVGKELEKLLKELSPEEAAEAGAKLVEERIKELE
B12: design_609_7ee6ce64-4629-41e8-bcb4-ba0da017284d_2350_dldesign_0_cycle1_af2pred (protein)
chain: SEKKLKAQKEALKLVEEVAKYAEEDPETAPKFGKEKAEEAYKYALELGLSEEEAEKLRKTTLRLVEAEIRGAKLVAEKRKKALE

Molecular target: VTCN1, Q7Z7D3
Sequence (Q7Z7D3 whole entry): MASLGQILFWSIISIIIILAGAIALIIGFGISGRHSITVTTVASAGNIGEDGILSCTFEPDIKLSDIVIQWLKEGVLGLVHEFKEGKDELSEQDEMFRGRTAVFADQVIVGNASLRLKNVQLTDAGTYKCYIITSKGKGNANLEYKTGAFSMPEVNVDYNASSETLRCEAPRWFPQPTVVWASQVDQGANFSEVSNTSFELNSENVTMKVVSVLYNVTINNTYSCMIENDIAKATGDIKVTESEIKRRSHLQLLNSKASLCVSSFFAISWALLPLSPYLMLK

| Binder | binding in a display sort |
| --- | --- |
| B1 | not found |
| B2 | not found |
| B3 | not found |
| B4 | not found |
| B5 | not found |
| B6 | not found |
| B7 | not found |
| B8 | not found |
| B9 | not found |
| B10 | not found |
| B11 | not found |
| B12 | not found |
